Data taken from the supplement of paper PMC4466140.

Assays:
Assay in all cases: SPOT peptide array binding signal intensity (averaged, normalized) (arbitrary units (background-subtracted, floor 0; scale differs between SH3 domains)); higher = stronger binding of the SH3 domain to the peptide
AgAbp1 = molecular target: AgAbp1
Outline: (§1)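 Peptides were synthetic 15-mers on cellulose membranes, with every cysteine replaced by serine. They were incubated overnight at 4°C with GST-SH3 domains from four yeast species at 10 μg/ml in TBS-based blocking buffer. Binding signal, the replicate-averaged normalized and background-subtracted spot intensity, is in arbitrary units that differ between domains.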

AgBbc1 = molecular target: AgBbc1
Outline: as §1

AgBem1-D1 = molecular target: AgBem1-D1
Outline: as §1

AgBzz1-D1 = molecular target: AgBzz1-D1
Outline: as §1

AgBzz1-D2 = molecular target: AgBzz1-D2
Outline: as §1

AgCyk3 = molecular target: AgCyk3
Outline: as §1

AgFus1 = molecular target: AgFus1
Outline: as §1

AgHof1 = molecular target: AgHof1
Outline: as §1

AgHse1 = molecular target: AgHse1
Outline: as §1

AgLsb1 = molecular target: AgLsb1
Outline: as §1

AgLsb4 = molecular target: AgLsb4
Outline: as §1

AgMyo5 = molecular target: AgMyo5
Outline: as §1

AgNbp2 = molecular target: AgNbp2
Outline: as §1

AgRvs167 = molecular target: AgRvs167
Outline: as §1

AgSho1 = molecular target: AgSho1
Outline: as §1

AgSla1-D1-D2 = molecular target: AgSla1-D1-D2
Outline: as §1

AgSla1-D3 = molecular target: AgSla1-D3
Outline: as §1

CaAbp1-D1 = molecular target: CaAbp1-D1
Outline: as §1

CaAbp1-D2 = molecular target: CaAbp1-D2
Outline: as §1

CaBbc1 = molecular target: CaBbc1
Outline: as §1

CaBem1-D1 = molecular target: CaBem1-D1
Outline: as §1

CaBzz1-D1 = molecular target: CaBzz1-D1
Outline: as §1

CaBzz1-D2 = molecular target: CaBzz1-D2
Outline: as §1

CaCyk3 = molecular target: CaCyk3
Outline: as §1

CaFus1 = molecular target: CaFus1
Outline: as §1

CaHof1 = molecular target: CaHof1
Outline: as §1

CaHse1 = molecular target: CaHse1
Outline: as §1

CaLsb1 = molecular target: CaLsb1
Outline: as §1

CaLsb4 = molecular target: CaLsb4
Outline: as §1

CaMyo5 = molecular target: CaMyo5
Outline: as §1

CaNbp2 = molecular target: CaNbp2
Outline: as §1

CaRvs167 = molecular target: CaRvs167
Outline: as §1

CaRvs167-3 = molecular target: CaRvs167-3
Outline: as §1

CaSho1 = molecular target: CaSho1
Outline: as §1

CaSla1-D1-D2 = molecular target: CaSla1-D1-D2
Outline: as §1

CaSla1-D3 = molecular target: CaSla1-D3
Outline: as §1

ScAbp1 = molecular target: ScAbp1
Outline: as §1

ScBbc1 = molecular target: ScBbc1
Outline: as §1

ScBem1-D1 = molecular target: ScBem1-D1
Outline: as §1

ScBzz1-D1 = molecular target: ScBzz1-D1
Outline: as §1

ScBzz1-D2 = molecular target: ScBzz1-D2
Outline: as §1

ScCyk3 = molecular target: ScCyk3
Outline: as §1

ScFus1 = molecular target: ScFus1
Outline: as §1

ScHof1 = molecular target: ScHof1
Outline: as §1

ScHse1 = molecular target: ScHse1
Outline: as §1

ScLsb1 = molecular target: ScLsb1
Outline: as §1

ScLsb2 = molecular target: ScLsb2
Outline: as §1

ScLsb3 = molecular target: ScLsb3
Outline: as §1

ScLsb4 = molecular target: ScLsb4
Outline: as §1

ScMyo3 = molecular target: ScMyo3
Outline: as §1

ScMyo5 = molecular target: ScMyo5
Outline: as §1

ScNbp2 = molecular target: ScNbp2
Outline: as §1

ScPex13 = molecular target: ScPex13
Outline: as §1

ScRvs167 = molecular target: ScRvs167
Outline: as §1

ScSho1 = molecular target: ScSho1
Outline: as §1

ScSla1-D1-D2 = molecular target: ScSla1-D1-D2
Outline: as §1

ScSla1-D3 = molecular target: ScSla1-D3
Outline: as §1

SpAbp1-D1 = molecular target: SpAbp1-D1
Outline: as §1

SpBbc1 = molecular target: SpBbc1
Outline: as §1

SpBzz1-D1 = molecular target: SpBzz1-D1
Outline: as §1

SpBzz1-D2 = molecular target: SpBzz1-D2
Outline: as §1

SpCyk3 = molecular target: SpCyk3
Outline: as §1

SpHof1 = molecular target: SpHof1
Outline: as §1

SpHof1-2 = molecular target: SpHof1-2
Outline: as §1

SpHof1-3 = molecular target: SpHof1-3
Outline: as §1

SpHse1 = molecular target: SpHse1
Outline: as §1

SpLsb1 = molecular target: SpLsb1
Outline: as §1

SpLsb4 = molecular target: SpLsb4
Outline: as §1

SpMyo1 = molecular target: SpMyo1
Outline: as §1

SpNbp2 = molecular target: SpNbp2
Outline: as §1

SpPex13 = molecular target: SpPex13
Outline: as §1

SpRvs167 = molecular target: SpRvs167
Outline: as §1

SpSla1-D1-D2 = molecular target: SpSla1-D1-D2
Outline: as §1

SpSla1-D3 = molecular target: SpSla1-D3
Outline: as §1

Which “SPOT peptide array binding signal intensity” value (AgAbp1) does the source give for PPIPNAPLSPAPAVP here?
The value was 1.

What about the “SPOT peptide array binding signal intensity” value (AgBbc1) of the same binder?
Its value is at most 0.

What about the “SPOT peptide array binding signal intensity” value (AgBem1-D1) of the same binder?
The value was 18.5.

What about the “SPOT peptide array binding signal intensity” value (AgBzz1-D1) of the same binder?
Its value is at most 0.

And the “SPOT peptide array binding signal intensity” value (AgBzz1-D2)?
The value was at most 0.

And the “SPOT peptide array binding signal intensity” value (AgCyk3)?
The value was at most 0.

What about the “SPOT peptide array binding signal intensity” value (AgFus1) of the same binder?
The value was 2.

And the “SPOT peptide array binding signal intensity” value (AgHof1)?
Its value is 1.

What about the “SPOT peptide array binding signal intensity” value (AgHse1) of the same binder?
Its value is 2.5.

What about the “SPOT peptide array binding signal intensity” value (AgLsb1) of the same binder?
Its value is 3.

What about the “SPOT peptide array binding signal intensity” value (AgLsb4) of the same binder?
The value was 9.

What about the “SPOT peptide array binding signal intensity” value (AgMyo5) of the same binder?
The value was 1300.

What about the “SPOT peptide array binding signal intensity” value (AgNbp2) of the same binder?
Its value is 3.5.

And the “SPOT peptide array binding signal intensity” value (AgRvs167)?
Its value is 0.167.

And the “SPOT peptide array binding signal intensity” value (AgSho1)?
The value was at most 0.

And the “SPOT peptide array binding signal intensity” value (AgSla1-D1-D2)?
The value was 1.

What about the “SPOT peptide array binding signal intensity” value (AgSla1-D3) of the same binder?
Its value is at most 0.

And the “SPOT peptide array binding signal intensity” value (CaAbp1-D1)?
Its value is at most 0.

What about the “SPOT peptide array binding signal intensity” value (CaAbp1-D2) of the same binder?
The value was at most 0.

And the “SPOT peptide array binding signal intensity” value (CaBbc1)?
Its value is 2.

What about the “SPOT peptide array binding signal intensity” value (CaBem1-D1) of the same binder?
The value was 7.

And the “SPOT peptide array binding signal intensity” value (CaBzz1-D1)?
The value was at most 0.

What about the “SPOT peptide array binding signal intensity” value (CaBzz1-D2) of the same binder?
Its value is 10.5.

And the “SPOT peptide array binding signal intensity” value (CaCyk3)?
Its value is at most 0.

And the “SPOT peptide array binding signal intensity” value (CaFus1)?
The value was 59.

And the “SPOT peptide array binding signal intensity” value (CaHof1)?
The value was at most 0.

And the “SPOT peptide array binding signal intensity” value (CaHse1)?
The value was 0.5.

What about the “SPOT peptide array binding signal intensity” value (CaLsb1) of the same binder?
Its value is at most 0.

And the “SPOT peptide array binding signal intensity” value (CaLsb4)?
The value was at most 0.

What about the “SPOT peptide array binding signal intensity” value (CaMyo5) of the same binder?
The value was 952.

What about the “SPOT peptide array binding signal intensity” value (CaNbp2) of the same binder?
The value was 15.5.

And the “SPOT peptide array binding signal intensity” value (CaRvs167)?
The value was at most 0.

And the “SPOT peptide array binding signal intensity” value (CaRvs167-3)?
The value was 2.5.

What about the “SPOT peptide array binding signal intensity” value (CaSho1) of the same binder?
The value was 9.

And the “SPOT peptide array binding signal intensity” value (CaSla1-D1-D2)?
Its value is at most 0.

And the “SPOT peptide array binding signal intensity” value (CaSla1-D3)?
Its value is at most 0.

What about the “SPOT peptide array binding signal intensity” value (ScAbp1) of the same binder?
Its value is 0.5.

What about the “SPOT peptide array binding signal intensity” value (ScBbc1) of the same binder?
The value was at most 0.

What about the “SPOT peptide array binding signal intensity” value (ScBem1-D1) of the same binder?
Its value is at most 0.

And the “SPOT peptide array binding signal intensity” value (ScBzz1-D1)?
The value was 4.

What about the “SPOT peptide array binding signal intensity” value (ScBzz1-D2) of the same binder?
Its value is 7.5.

What about the “SPOT peptide array binding signal intensity” value (ScCyk3) of the same binder?
The value was 2.5.

What about the “SPOT peptide array binding signal intensity” value (ScFus1) of the same binder?
The value was at most 0.

And the “SPOT peptide array binding signal intensity” value (ScHof1)?
Its value is at most 0.

What about the “SPOT peptide array binding signal intensity” value (ScHse1) of the same binder?
The value was 1.5.

And the “SPOT peptide array binding signal intensity” value (ScLsb1)?
Its value is 2.5.

What about the “SPOT peptide array binding signal intensity” value (ScLsb2) of the same binder?
Its value is 4.5.

What about the “SPOT peptide array binding signal intensity” value (ScLsb3) of the same binder?
The value was at most 0.

What about the “SPOT peptide array binding signal intensity” value (ScLsb4) of the same binder?
The value was at most 0.

And the “SPOT peptide array binding signal intensity” value (ScMyo3)?
The value was 2660.

And the “SPOT peptide array binding signal intensity” value (ScMyo5)?
Its value is 1550.

What about the “SPOT peptide array binding signal intensity” value (ScNbp2) of the same binder?
Its value is 7.5.

And the “SPOT peptide array binding signal intensity” value (ScPex13)?
The value was 7.63e-06.

And the “SPOT peptide array binding signal intensity” value (ScRvs167)?
The value was at most 0.

And the “SPOT peptide array binding signal intensity” value (ScSho1)?
The value was at most 0.

What about the “SPOT peptide array binding signal intensity” value (ScSla1-D1-D2) of the same binder?
The value was at most 0.

What about the “SPOT peptide array binding signal intensity” value (ScSla1-D3) of the same binder?
Its value is 1.25.

And the “SPOT peptide array binding signal intensity” value (SpAbp1-D1)?
The value was at most 0.

What about the “SPOT peptide array binding signal intensity” value (SpBbc1) of the same binder?
The value was 0.5.

And the “SPOT peptide array binding signal intensity” value (SpBzz1-D1)?
Its value is at most 0.

What about the “SPOT peptide array binding signal intensity” value (SpBzz1-D2) of the same binder?
The value was 0.5.

And the “SPOT peptide array binding signal intensity” value (SpCyk3)?
Its value is 1.

What about the “SPOT peptide array binding signal intensity” value (SpHof1) of the same binder?
The value was at most 0.

What about the “SPOT peptide array binding signal intensity” value (SpHof1-2) of the same binder?
The value was 1.

And the “SPOT peptide array binding signal intensity” value (SpHof1-3)?
Its value is 1.

What about the “SPOT peptide array binding signal intensity” value (SpHse1) of the same binder?
Its value is 23.

And the “SPOT peptide array binding signal intensity” value (SpLsb1)?
Its value is at most 0.

What about the “SPOT peptide array binding signal intensity” value (SpLsb4) of the same binder?
Its value is at most 0.

And the “SPOT peptide array binding signal intensity” value (SpMyo1)?
The value was 946.

And the “SPOT peptide array binding signal intensity” value (SpNbp2)?
Its value is at most 0.

And the “SPOT peptide array binding signal intensity” value (SpPex13)?
Its value is at most 0.

And the “SPOT peptide array binding signal intensity” value (SpRvs167)?
Its value is at most 0.

And the “SPOT peptide array binding signal intensity” value (SpSla1-D1-D2)?
Its value is at most 0.

What about the “SPOT peptide array binding signal intensity” value (SpSla1-D3) of the same binder?
Its value is at most 0.
